Relative cell viability data for 13 molecules are collected here from the supplement of paper PMC7184167.

Counter-ions that a name gives are not always drawn.

The assay relates to replication-induced senescent mouse newborn dermal fibroblasts (NBF). Put plainly: relative cell viability of senescent cells (fraction); higher = less killing of senescent cells. As to conditions: 1 µM; 3 days. Here is the method:
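Replication-induced senescent newborn mouse skin fibroblasts (NBFs) in 24-well plates were treated with a Selleck FDA-approved drug library at 1 µM for 3 days.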
The molecule `C=C1C[C@@H]2[C@H](CC[C@]3(C)C(=O)CC[C@@H]23)[C@@]2(C)C=CC(=O)C=C12` [Exemestane] had a relative cell viability of 1.08.
Next, `CN(C)C(=O)Oc1ccc[n+](C)c1` [Pyridostigmine Bromide]: 1.19.
Molecule `COc1cc2c(cc1OC)C1CC(=O)C(CC(C)C)CN1CC2` (stereo not drawn) [Tetrabenazine (Xenazine)] gave a relative cell viability of 1.04.
On to `C[C@]12Cc3c[nH]nc3C[C@@H]1CC[C@@H]1[C@@H]2CC[C@@]2(C)[C@H]1CC[C@]2(C)O` [Stanozolol], for which the relative cell viability was determined as 0.136.
`CN1[C@@H]2C[C@@H](OC(=O)[C@H](CO)c3ccccc3)C[C@H]1[C@@H]1O[C@@H]12` [Scopolamine HBr]: the relative cell viability worked out at 1.03.
The molecule `CC(O)(CS(=O)(=O)c1ccc(F)cc1)C(=O)Nc1ccc(C#N)c(C(F)(F)F)c1` (stereo not drawn) [Bicalutamide] registered a relative cell viability of 0.913.
`C[C@]12CC[C@H]3[C@@H](CC[C@@]45O[C@@H]4C(O)=C(C#N)C[C@]35C)[C@@H]1CC[C@@H]2O` [Trilostane]: the relative cell viability was 0.778.
Next, `CN1c2ccccc2C(NCCCCCCC(=O)O)c2ccc(Cl)cc2S1(=O)=O` (stereo not drawn) [Tianeptine sodium]: 0.946; `COc1ccc(C(CN(C)C)C2(O)CCCCC2)cc1` (stereo not drawn) [Venlafaxine HCl]: 1.03.
`Cn1c(CCCC(=O)O)nc2cc(N(CCCl)CCCl)ccc21` [Bendamustine HCl] came in with a relative cell viability of 0.999.
The molecule `CCC1(c2ccc(N)cc2)CCC(=O)NC1=O` (stereo not drawn) [Aminoglutethimide] had a relative cell viability of 0.889.
Turning to `CN(C)[C@@H]1C(=O)C(C(N)=O)=C(O)[C@@]2(O)C(=O)C3=C(O)c4c(O)cccc4[C@@](C)(O)[C@H]3[C@H](O)[C@@H]12` [Oxytetracycline (Terramycin)], the relative cell viability is 1.01.
In turn, `Cn1cc(C2=C(c3cn(C4CCN(Cc5ccccn5)CC4)c4ccccc34)C(=O)NC2=O)c2ccccc21` returned a relative cell viability of 0.523.
